Hits are enriched below; roughly 2.2% of the tested compounds scored in any of these assays.
Mito fusion yeast = inhibitors of mitochondrial division or activators of mitochondrial fusion. S. cerevisiae fusion-defective mutant growth rescue, CellTiterGlo 48 h. Potency, µM (top dose mostly 46.1 µM), actives largely listed as activators. actives 0.23% (n = 320,000). AID 485298; note: nearly all actives have a fitted effect of over 45% in size
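Luminescent cell viability in 1536-well qHTS format served as the measure of rescued growth in ts fusion-mutant S. cerevisiae cultured on non-fermentable YPEG for 48 hours at 37C.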
Abeta yeast res = restores growth of yeast expressing A-beta42 peptide; yeast expressing A-beta42, growth rescue, OD600, 48 h; response scale: 0% DMSO, 100% iron-clioquinol control; Potency, µM (titrated, usually from 46.1 µM), actives largely listed as activators; actives 0.063% (n = 410,000); AID 1347071; note: nearly all actives have a fitted effect of over 55% in size
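Yeast A-beta toxicity model in growth medium with pinned compounds, 48 h at 30 C; growth read as absorbance at 600 nm. Normalized to FeCl3/clioquinol equimolar mix (positive) and DMSO (negative).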
aSyn rescue = alpha-synuclein toxicity inhibition in yeast; AID 652106; actives 0.14% (n = 370,000); Potency, µM (titrated, usually from 46.1 µM), most hits filed as activators; Yeast expressing alpha-synuclein, growth rescue, BacTiter-Glo, 24 h; note: nearly all actives have a fitted effect of over 65% in size
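Galactose-induced alpha-syn yeast (OD600=0.02, raffinose-pregrown) + pinned cpd, 24 hr, 30 deg C; growth by BacTiter-Glo luminescence. Growth restoration scores as activation.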
TDP-43 yeast inh = rescues yeast growth from TDP-43 toxicity; AID 652104; Potency, µM (top dose mostly 46.1 µM), actives largely listed as activators; TDP-43 expressing yeast growth rescue, BacTiter-Glo, 24 h; actives 1.8% (n = 410,000); note: nearly all actives have a fitted effect of over 50% in size
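Readout is BacTiter-Glo luminescence of cell growth, so inhibitors register as activators. TDP-43-expressing yeast at OD600=0.02 in galactose medium, after raffinose pregrowth to mid-log, were incubated with compound for 24 hr at 30 deg C.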
FUS suppressor = rescues growth of FUS-expressing yeast. Potency, µM (top dose mostly 76.6 µM), hits mostly activators. AID 1347120. S. cerevisiae FUS-expressing, growth rescue, OD600, 24 h. actives 0.24% (n = 390,000); note: nearly all actives have a fitted effect of over 55% in size
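FUS-expressing yeast, raffinose-pregrown, induced in 2% galactose minimal medium at OD 0.005; compounds in a dilution series, 24hr at 30C. Growth restoration read as absorbance at 600 nm. CP55940 positive control, DMSO negative.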
Numbers stand for hits; – = inactive; ? = inconclusive; · = no result given; ! = not confirmed by another sample; [ ] = remark or other dose. Calls come from the whole dose curve; as a rule, active = well fitted curve in the direction sought with a large enough effect; inconclusive = small, poorly fitted or top-dose-only effect, or another doubt; inactive = no such curve, though single readings can be large; an effect the other way counts as inactive or inconclusive.

SMILES	Mito fusion yeast	Abeta yeast res	aSyn rescue	TDP-43 yeast inh	FUS suppressor
CC(C)=CCC/C(C)=C/CNCC(=O)N1c2ccccc2[C@]2(c3ccccc3)C[C@@H]3C(=O)N(C/C=C(\C)CCC=C(C)C)CC(=O)N3[C@H]12	·	·	·	·	13µM
COC(=O)[C@]12C[C@H](CC(=O)NCc3ccccc3)C(=O)N(Cc3ccc(Cl)cc3Cl)C1=C[C@H](C(C)(C)C)O[C@@H]2C	·	·	·	·	–
CC1(C)CC(=O)C(N=Nc2cc(Cl)c(Cl)c(Cl)c2)=C(O)C1	–	–	–	–	–
COc1ccc(-n2nc3ccc(NC(=O)c4c(OC)cccc4OC)cc3n2)cc1	·	–	–	–	–
O=C(Nc1cccs1)Nc1ccc(F)cc1F	–	–	–	14µM!	–
O=[N+]([O-])c1ccc(CSc2nnc(-c3cccnc3)o2)cc1	–	–	–	11.2µM	–
Cn1c(=O)c2c(nc(CN3CCc4ccccc4C3)n2Cc2cccc(Cl)c2)n(C)c1=O	–	–	–	20µM	?
Cc1nn(C)c(C(=O)NC2C3CC4CC(C3)CC2C4)c1Cl (stereo unspecified)	–	–	–	10µM	–
COc1ccc(N2CCN(C(=O)COc3cccc4ccccc34)CC2)cc1	–	–	–	12.6µM	·
CCOc1cc(/C=C2\C(=O)ON=C2c2ccccc2)ccc1OC	–	–	–	13µM	–
COc1ccc(OCCNc2cc(N3CCOCC3)ccc2[N+](=O)[O-])cc1	–	–	–	?	–
O=C1N(CCCO)CCC12CCC(c1ccccc1)CC2 (stereo unspecified)	·	·	·	·	–
COC(=O)c1ccc(/C=C(\C#N)c2nc3ccccc3s2)cc1	–	–	–	–	–
CC(=O)N1CCc2c(sc3c2c(=O)n(Cc2ccccc2)c(=O)n3Cc2cccc(Cl)c2)C1	·	–	·	–	–
Clc1ccccc1-c1ccc2ncnc(NCc3ccc4c(c3)OCO4)c2c1	?	–	·	·	–
CCn1ccc2cc(S(=O)(=O)N3CCCN(C(=O)NCC(=O)OC)CC3)ccc21	·	–	–	–	–
CC(CNC(=O)c1ccc(CSc2nc3ccncc3n2Cc2cccc(F)c2)cc1)c1ccccc1 (stereo unspecified)	·	–	·	–	–
O=C(CSc1ccc2c(c1)OCCO2)Nc1ccc(Cl)cn1	–	–	–	11µM	–
Cc1ccc(Cc2c(-c3cccc(Cl)c3)nc3ccc(Cl)cn23)cc1	·	–	–	15.8µM	–
O=C1CC(N2CCC(O)(c3ccc(Br)cc3)CC2)C(=O)N1c1ccc(Cl)cc1 (stereo unspecified)	–	–	–	–	·
CCOC(=O)C1CCCN(C(=O)c2cc3c(=O)n(C)c4ccccc4c3s2)C1 (stereo unspecified)	·	–	·	20µM	–
COc1ccc(N(C(=O)c2cccc(C)c2)S(=O)(=O)c2ccc3c(c2)n(C)c(=O)n3C)cc1	·	–	·	–	?
O=C(Nc1ccccc1N1CCOCC1)c1ccc2ccccc2n1	?	–	–	13µM	–
Cc1ccc2[nH]c(C(=O)N3CCCC(Nc4ccc(F)cc4)C3)cc2c1 (stereo unspecified)	–	–	–	22µM	?
Cc1ccc(Cl)cc1N1CCN(C(=O)c2ccc(C)c(-n3c(C)nc4cccnc43)c2)CC1	·	–	·	–	22.4µM
SMILES	Mito fusion yeast	Abeta yeast res	aSyn rescue	TDP-43 yeast inh	FUS suppressor
c1ccc(-c2c(-c3ccccc3)n(Cc3ccco3)c3ncnc(NCCCn4ccnc4)c23)cc1	–	–	?	?	–
Clc1ccc(N2CCN(Cc3ccc(Br)o3)CC2)cc1	–	–	–	–	–
COc1cc(OC)c(NS(=O)(=O)c2c(C(=O)N3CCCCCC3)c(C)n(C)c2C)cc1Cl	·	–	·	–	–
Cn1c(=O)c(-c2cccc(Cl)c2)c(O)c2ccccc21	·	–	–	11µM	–
CCCN(CCC)CCCNC(=O)c1sc2nc3n(c(=O)c2c1C)CCC3	·	–	·	–	–
CCOC(=O)c1ccc(NC(=S)NC(=O)C2CCCC2)cc1	–	?	–	–	–
Cc1nn(CC(=O)NCc2ccc(N(C)C)cc2)c(=O)c2c(C)n(-c3ccc(Cl)cc3)nc12	·	–	·	–	–
Cc1cccc(-c2cc3nc(C)cc(C)n3n2)c1	–	–	–	–	–
Cc1cc2c(cc1S(=O)(=O)N(CCN(C)C)Cc1ccccc1)OCC(=O)N2	·	–	·	–	–
O=C(COC(=O)/C=C/c1ccc(Cl)c(Cl)c1)NC1CCCC1	–	–	–[1.84 µM]	10µM	–
Brc1ccc(-c2csc(-c3c[nH]c4ccccc34)n2)cc1	–	–[9.22 µM]	–	–	–
Cc1cccc(-n2cc(-c3ccccc3)c3c(NC4CCCC4)ncnc32)c1	·	–	·	20µM	–
CCOC(=O)c1c(N)sc(C(N)=O)c1C	–	–	–	–	–
Cc1ccc(CC(SCc2ccccc2)C(=O)O)cc1C (stereo unspecified)	–	–	–	11.2µM	–
COC(=O)c1cnn(-c2ccc(F)cc2F)c1/C=N/NC(=S)Nc1ccccc1	·	·	·	·	–
O=C(NC(=S)Nc1ccccn1)c1ccccc1	35µM	–	–	–	–
CN(C)S(=O)(=O)c1ccc(NC(=O)CSc2nc3ccccc3n2-c2ccccc2)cc1	–	–	–	–	6.3µM
COc1ccc(C(CC(=O)Nc2ccc(C)cn2)N2Cc3ccccc3C2=O)cc1OC (stereo unspecified)	·	–	–	–	–
CCOC(=O)c1ccc(Oc2nc(N(C)C)nc(N(C)C)n2)cc1	–	–	–	–	–
CN(c1ccccc1)c1cc(Br)nc(Br)c1	·	–	–	14µM	–
O=C(CCCOC(=O)c1ccc(O)cc1O)c1ccccc1	–	–	–	?	–
O=C(CN1C(=O)CC(c2ccco2)Sc2ccccc21)Nc1ccc(Br)cc1 (stereo unspecified)	·	–	–	–	–
Cc1ccc(NC(=O)Nc2cccs2)c(Cl)c1	–	–	–	13µM	–
Cc1cccn2c(=O)c(C=NCc3ccccc3)c(NCCO)nc12	–	–	–	–	–
O=[N+]([O-])c1nn(-c2ccc3c(c2)OCCO3)n(O)c1=NCc1ccc(F)cc1	?	–	–	–	·
SMILES	Mito fusion yeast	Abeta yeast res	aSyn rescue	TDP-43 yeast inh	FUS suppressor
COc1ccccc1-c1nn(CCC(=O)Nc2ccc(C)cc2)c2nc(C)cc(C)c12	·	–	?	35µM	–
COC(=O)C1=NN(C(=O)c2ccc(C)cc2)C(O)(c2ccc(Cl)cc2)C1 (stereo unspecified)	–	–	11µM	?	?
Cc1cccc(-n2nnc(C(=O)NCc3ccc4c(c3)OCO4)c2N)c1	–	–	–	17.8µM	–
CCOc1ccccc1NC(=S)NC(=O)C1CCCCC1	–	7.1µM	–	–	–
O=C(Nc1nnc(-c2ccc3c(c2)CCCC3)o1)c1ccc(Cl)cc1Cl	?	?	?	4µM	–
CCOC(=O)C1CCCN(S(=O)(=O)c2ccc3c(c2)CC(C)N3C(=O)C2CC2)C1 (stereo unspecified)	–	–	–	–	–
O=[N+]([O-])c1ccc(Sc2ccccc2)nc1	–	–	–	–	–
CC(C)CC(NC(=O)OC(C)(C)C)c1cn([C@@H](CCCCNC(=O)OC(C)(C)C)C(=O)N2CCN(C(=O)OC(C)(C)C)CC2)nn1 (stereo partly specified)	–	–	–	–	7.94µM

Compound activity: PubChem, National Center for Advancing Translational Sciences (NCATS)
